{"source": "PubChem BioAssay (NCATS)", "note": "Results filed as inconclusive are left out. Where a call stands in place of a potency, no number is given. Calls of active or inactive are those of the source. Calls come from the whole dose curve; as a rule, active = well fitted cell-killing curve with a large enough effect; inconclusive = small, poorly fitted or top-dose-only effect, or effect the other way; inactive = flat fitted curve, though single readings scatter. Potency is the fitted concentration of half-maximal effect.", "data": [{"test": "Cell Viability - LYMP2-003 (AID 965);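 note: cells exposed to compounds for 24 h before reading; nearly all actives have a fitted effect of over 50% in size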", "conditions": "LYMP2-003 lymphoblastoid cell viability; series mostly up to 92.2 µM", "source_text": "NIH Chemical Genomics Center [NCGC]\nNIH Molecular Libraries Screening Centers Network [MLSCN]\nNational Institutes of Environmental Health Sciences [NIEHS]\nNational Toxicology Program [NTP]\nWe have developed a 1536-well cell-based assay for quantitative high throughput screening (qHTS) against a number of cell lines to determine in vitro cytotoxicity of small molecules. This particular assay uses a human lymphoblastoid cell line (LYMP2-003) purchased from Coriell Institute for Medical Research.\nNCGC Assay Protocol Summary:\nThe CellTiter-Glo luminescent cell viability assay (Promega) is a homogeneous method to measure the number of viable cells in culture. The end point readout of this assay is based on quantitation of intracellular ATP, an indicator of metabolic activity, using the luciferase reaction. Luciferase catalyzes the oxidation of beetle Luciferin to oxyluciferin and light in the presence of ATP. The luminescent signal is proportional to amount of ATP present.\nUsing the CellTiter-Glo luminescent cell viability assay, the amount of cellular ATP was measured in the lymphoblastoid cell line with complete culture medium following compound treatment for 24 hours. The assay was performed in opaque white Kalypsys 1536-well plates. In the screen, tetraoctylammonium bromide was used as positive control. Library compounds were measured for their ability to cause acute toxicity in the cell line, as reflected by a decrease in intracellular ATP levels, in a concentration-dependent manner. […] AC50 values were determined from concentration-response data modeled with the standard Hill equation.\nqHTS protocol for CellTiter Glo lymphoblastoid cellular assay\n[Step] [Parameter] [Value] [Description]\n1. Reagent; 5 uL; 2500 lymphoblastoid cells/well\n2. Time; 5 hr; 37 C incubation\n4. Controls; 23 nL; Tetraoctylammonium bromide 6.4pM to 92 uM\n5. Time; 24 hr; 37 C incubation\n6. Reagent; 5 uL; CellTiter Glo reagent\n7. Time; 30 min; Room Temperature\n8. Detection; Luminescence; Viewlux plate reader\nKeywords: cell viability, cytotoxicity, lymphoblastoid cell line, luminescence, NTPHTS, NTPHTS_NCGC, NIEHS, DSSTox, MLSMR, MLSCN, NIH Roadmap, qHTS, NCGC", "values": [{"smiles": "Nc1ccc(O)cc1", "Potency": "25.1 µM (active)"}, {"smiles": "O=C(Oc1ccccc1)c1ccccc1O", "Potency": "inactive"}, {"smiles": "O=C(c1ccccc1)c1ccccc1", "Potency": "inactive"}, {"smiles": "c1ccc2occc2c1", "Potency": "inactive"}, {"smiles": "Brc1ccccc1-c1ccccc1", "Potency": "inactive"}, {"smiles": "Cc1cc(C(C)(C)C)c(O)c(C(C)(C)C)c1", "Potency": "inactive"}, {"smiles": "CCCCCCCCCCCCCCCC[n+]1ccccc1", "Potency": "31.6 µM (active)"}, {"smiles": "CC(C)(C)c1ccc(O)c(O)c1", "Potency": "50.1 µM (active)"}, {"smiles": "CCCCC(CC)COC(=O)c1ccccc1C(=O)O", "note": "(centres undefined)", "Potency": "inactive"}, {"smiles": "Nc1cccc2c(N)cccc12", "Potency": "inactive"}, {"smiles": "OCc1c[nH]c2ccccc12", "Potency": "inactive"}, {"smiles": "Nc1c2ccccc2nc2ccccc12", "Potency": "25.1 µM (active)"}, {"smiles": "Oc1ccccc1", "Potency": "inactive"}, {"smiles": "Cc1ccc(O)cc1", "Potency": "inactive"}, {"smiles": "CC(C)C(C)(C)C(C)(C)C(C)(C)S", "Potency": "inactive"}, {"smiles": "CC(C)(c1ccc(O)cc1)c1ccc(O)cc1", "Potency": "inactive"}, {"smiles": "COc1cc(C=O)ccc1O", "Potency": "inactive"}, {"smiles": "O=C(NO)c1ccccc1", "Potency": "inactive"}, {"smiles": "C1=CC2C3C=CC(C3)C2C1", "note": "(centres undefined)", "Potency": "inactive"}]}]}
